Reference: PubChem BioAssay AID1851 (National Center for Advancing Translational Sciences (NCATS), 2009)
The campaign covered roughly 16,000 compounds. About 4,000 (25%) were called active. Roughly 26% stayed inconclusive and do not appear here. Not all results are given here. A number with no mark means an inactive call. Calls come from the whole dose curve; as a rule, active = well fitted curve in the direction sought with a large enough effect; inconclusive = small, poorly fitted or top-dose-only effect, or effect the other way; inactive = no such curve, though single readings can be large or run the other way.
% is set by controls: 0 for no effect and ±100 for the full control effect.

These compounds were tested against Cytochrome P450 2C9 (Homo sapiens) (UniProt P11712) (assay: Cytochrome panel assay with activity outcomes). Conditions: recombinant CYP, pro-luciferin dealkylation, luminescence, p450-cyp2c9; series mostly up to 57.1 µM; activity, negative = inhibition: at the top concentration.
Cytochrome P450 2C9 (Homo sapiens), sequence (P11712 whole entry, looked up): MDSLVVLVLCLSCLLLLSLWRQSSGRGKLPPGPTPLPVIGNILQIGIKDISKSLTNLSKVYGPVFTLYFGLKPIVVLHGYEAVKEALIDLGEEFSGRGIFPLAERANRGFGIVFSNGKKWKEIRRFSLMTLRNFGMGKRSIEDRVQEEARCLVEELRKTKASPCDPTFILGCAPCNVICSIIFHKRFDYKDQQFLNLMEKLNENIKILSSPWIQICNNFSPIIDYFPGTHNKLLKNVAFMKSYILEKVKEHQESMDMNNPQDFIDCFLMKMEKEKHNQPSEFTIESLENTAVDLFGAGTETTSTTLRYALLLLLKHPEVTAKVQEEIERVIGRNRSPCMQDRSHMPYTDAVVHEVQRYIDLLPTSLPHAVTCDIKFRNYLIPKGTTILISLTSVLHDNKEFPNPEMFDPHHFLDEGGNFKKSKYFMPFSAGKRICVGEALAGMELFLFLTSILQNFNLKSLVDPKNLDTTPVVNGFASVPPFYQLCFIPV
With `CCOc1cc(/C=N/NC(=O)CNc2cccc(C)c2)ccc1OC(=O)c1ccccc1` the AC50 was 5.01 µM (active). With `Nc1nc(Cl)cc(N2CCOCC2)n1` the “activity, negative = inhibition” value was 6.83%. In the case of `O=C(Cn1cc(C(F)(F)F)ccc1=O)N1CCN(S(=O)(=O)c2ccccc2)CC1`, the “activity, negative = inhibition” value is reported as -4.35%. With `O=c1c2ccccc2nc(SCc2ccccc2Cl)n1Cc1ccccc1` the AC50 was 1.26 µM (active). In the case of `Cc1ccc(-c2csc(C(C#N)=C3CCCC3)n2)cc1`, the AC50 is reported as 11.2 µM (active). For `CCN1C(=O)[C@H]2[C@H]3[C@H](O)[C@H](O)C/C(=N/O[C@@H]4O[C@@H](COC(C)=O)[C@@H](OC(C)=O)[C@@H](OC(C)=O)[C@H]4OC(C)=O)[C@@H]3CC[C@@H]2C1=O`, the activity, negative = inhibition was 19.4% [at 11.4 µM]. In the case of `CC(C)Oc1ccc(CSC(=N)N)cc1`, the “activity, negative = inhibition” value is reported as 11.2%. For `COc1cccc([C@H](O)Cn2cc(-c3cccc(CON=C(C)C)c3)nn2)c1`, the activity, negative = inhibition was -2.7% [at 11.4 µM]. With `NC(N)=[N+]1CCc2ccccc2C1` the “activity, negative = inhibition” value was 20.3%. With `Cc1nccn1C[C@@H]1CCc2c(c3ccccc3n2C)C1=O` the activity, negative = inhibition was 12.3% [at 25.6 µM]. In the case of `Cc1cc(NC(=O)C2CCCCC2)nc2c1c(=O)oc1ccccc12`, the AC50 is reported as 14.1 µM (active). For `Cc1ccc(S(=O)(=O)N/N=C/c2ccc(OC3CSC3)cc2)cc1`, the AC50 was 1.41 µM (active). With `C=CCOc1c2ccc(C(=O)NC3CCCc4ccccc43)cc2nn1C` (stereo not given) the “activity, negative = inhibition” value was -24.9%. In the case of `Cc1ccc(C(C(=O)NC2CCCCC2)N(CC2CCCO2)C(=O)CNC(=O)c2cccs2)cc1` (stereo not given), the “activity, negative = inhibition” value is reported as -15.9%. `Cc1cc(S(=O)(=O)NCCCN2CCOCC2)ccc1F` was tested, and the “activity, negative = inhibition” value was -0.482%. `Cn1cccc1C(=O)N1CCC2(CC1)CCN(c1ncccn1)CC2` was tested, and the “activity, negative = inhibition” value was 5.06%. `O=C(Nc1ccccc1)/C(=C\c1ccc2c(c1)OCO2)NC(=O)c1ccco1` was tested, and the AC50 was 10 µM (active). `O=c1cnc2cnc(N3CCNCC3)nc2n1Cc1cccs1` was tested, and the “activity, negative = inhibition” value was 13.9%. `CC(Oc1ccc(-c2ccccc2)c(F)c1)c1ccn(S(=O)(=O)c2ccc(Cl)cc2)n1` (stereo not given) was tested, and the AC50 was 7.08 µM (active). For `Cc1ccc(N2C(=O)c3n[nH]c(C)c3C2c2ccccn2)cc1` (stereo not given), the “activity, negative = inhibition” value was -12.8%. With `C#CCSc1nnc(-c2sc3ccccc3c2Cl)o1` the “activity, negative = inhibition” value was -29.7%. `OC[C@@H](O)[C@@H](O)[C@@H](O)[C@@H](O)c1nc2ccc(Cl)cc2[nH]1` gave an activity, negative = inhibition of -5.01% [at 11.4 µM]. `COCCn1c(=O)c(-c2cn(C)c3ccccc23)nc2cnc(N3CCNCC3)nc21` was tested, and the “activity, negative = inhibition” value was -26.8%. `COC(=O)[C@@H]1C[C@H]1[C@@H](NC(=O)Oc1ccc(F)cc1)c1ccccc1` was tested, and the AC50 was 3.98 µM (active). For `c1cncc(CNc2nc(-c3ccoc3)nc3ccccc23)c1`, the “activity, negative = inhibition” value was 0.547% [at 2.29 µM]. In the case of `Cc1cc(Cl)ccc1OCC(=O)Nc1nc(N)nc(N)n1`, the activity, negative = inhibition is reported as 23.6% [at 11.4 µM]. In the case of `CC(C)CCNC1=NCCCCC1`, the “activity, negative = inhibition” value is reported as 3.84%. `CC(=O)NN1C(=O)c2ccc(Oc3ccc([N+](=O)[O-])cc3)cc2C1=O` was tested, and the “activity, negative = inhibition” value was -23.4%. `C[C@@H](CC(=O)O)[C@@H](N)C(=O)O` was tested, and the “activity, negative = inhibition” value was -21.2%. In the case of `Cc1cc(Cl)ccc1Oc1ncnc2oc(-c3ccccc3)cc12`, the AC50 is reported as 4.47 µM (active). `COc1ccc(C[C@@](C)(N)C(=O)O)cc1OC` gave an activity, negative = inhibition of -19.4% [at 25.6 µM]. For `Cc1ccc(N=C/C(C(=O)C(F)(F)F)=C(\O)c2cccs2)cc1`, the AC50 was 3.55 µM (active). Compound `C[C@@H]1/C=C\CC(=O)OC[C@H]2O[C@@H](C=C[C@@H]2O)[C@H](C)/C=C\CC(=O)OC1` has an activity, negative = inhibition of -2.72% [at 11.4 µM]. With `COc1ccc(-c2nc3cnc(N4CCN(C)CC4)nc3n(C3CC3)c2=O)cc1` the “activity, negative = inhibition” value was -12.7%. With `COCCNC(=O)c1onc(CSc2ccccc2F)c1C(=O)O` the AC50 was 15.8 µM (active). `COc1ccc(Oc2ncc3nc(-c4ccc(Cl)cc4)c(=O)n(C)c3n2)cc1` was tested, and the “activity, negative = inhibition” value was -9.75%. For `COCCNc1nc(-c2cccc(OC)c2)nc2ccccc12`, the activity, negative = inhibition was -26.4% [at 2.29 µM]. In the case of `NC(=O)c1ccc(-c2nc(-c3ccc4c(c3)OCO4)c(-c3ccccn3)[nH]2)cc1`, the “activity, negative = inhibition” value is reported as -18.5%. With `CCCCCCC1CC(C)(/C(C)=N/NC(N)=O)OC1=O` (stereo not given) the AC50 was 22.4 µM (active). In the case of `c1cncc(-c2nccc(NCc3cccs3)n2)c1`, the AC50 is reported as 0.398 µM (active). With `CC(CP(=O)(O)O)NC(=O)Cc1ccccc1` (stereo not given) the “activity, negative = inhibition” value was -17.6%. For `O=C(CSc1nnc(SCc2cccc3ccccc23)s1)c1ccc2c(c1)OCO2`, the AC50 was 4.47 µM (active). Compound `Clc1ccccc1-c1nc(NCCN2CCOCC2)c2ccccc2n1` has an activity, negative = inhibition of 24.6% [at 2.29 µM]. For `Cc1cccc(NC(=O)CSc2nc(COc3ccccc3)nc3ccccc23)c1C`, the AC50 was 0.631 µM (active). In the case of `CCc1ccc(/C=C\C(=O)N2CCc3ccccc3C2)cc1`, the AC50 is reported as 22.4 µM (active).
